# ssDAF-12 act: activates DAF-12 receptor from parasite S. stercoralis; HEK293 ssDAF-12/GRIP1 lit1-tk-luc reporter, luminescence; % of 3 µM dafachronic acid response; 1% of 370,000 active; AID 652126; activation, % at 6.8 µM;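 active means activation above the mean over all tested compounds plus 3 SD, cut at about 0.9% in these data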;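 further: 0% = DMSO-only wells and 100% = 3 µM delta7-dafachronic acid wells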
# DAX1 inh-1: DAX1 (NR0B1) inhibition, primary screen; HEK293T StAR-luciferase reporter, SF-1/DAX-1 repression relief; inhibition, % at 6.8 µM; 1.1% of 370,000 active; AID 652010;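 active means inhibition above the mean over all tested compounds plus 3 SD, cut at about 3.6% in these data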;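 further: 0% = DAX-1 cells with DMSO and 100% = cells lacking DAX-1 with DMSO; higher inhibition means more luminescence from relief of DAX-1 repression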
# DAX1 inh-2: NR0B1 (DAX1) inhibition. P51843. HEK293 Gal4-DAX1 luciferase reporter, luminescence. inhibition, % at 6.75 µM. 0.99% of 340,000 active;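 active means inhibition above the mean over all tested compounds plus 3 SD, cut at about 4.2% in these data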;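 further: 0% = DAX1-transfected cells with DMSO and 100% = empty-vector control cells with DMSO; inhibition shows as a rise in luminescence from relieved DAX1 repression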
# hgDAF12 agonist: hgDAF-12 agonism, primary luciferase screen. HEK293 GAL4-hgDAF12 UAS-luciferase reporter, agonist luminescence; normalized to butyrate control. 1.8% of 370,000 active. AID 687014. activation, % at 6.8 µM;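 active means activation above a cutoff set at the mean of all screened compounds plus 3 SD, cut at about 10% in these data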;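 further: 0% = DMSO wells and 100% = sodium butyrate wells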
# GAA850 FXN act: frataxin GAA850 promoter activation; AID 540364; 0.56% of 360,000 active; activation, % at 6 µM; HEK293 lucGAA850 FXN promoter luciferase reporter, 24 h; percent of 10 µM SAHA response;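 active means activation above the average of all compounds screened plus 3 SD, cutoff fixed separately per campaign, cut at about 7.5% in these data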;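 further: 0% = DMSO wells and 100% = 10 µM SAHA wells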
# hcDAF-12 act: activates DAF-12 receptor from parasite H. contortus | 1.4% of 370,000 active | HEK293 hcDAF-12 lit1-tk-luc reporter, luminescence; 0% DMSO, 100% Δ7-dafachronic acid | activation, % at 6.8 µM;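 active means activation above the mean of all tested compounds plus 3 SD, cut at about 5.5% in these data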;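 further: 100% = response to 3 µM Δ7-dafachronic acid high control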
# LXR ag: counter-screen for hcDAF-12 agonists: agonists of human LXR-beta. HEK293 Gal4-LXR tk-luc reporter, luminescence, 24 h; normalized: DMSO 0%, positive control 100%. 3,400 tested, under 10 active. shares compounds with hcDAF-12 act. activation, % at 6.8 µM;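 active means mean percent activation of the reporter above a cutoff set as the average over tested compounds plus their standard deviation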
# Target sequence (P55055 whole entry, looked up, the tested form may be a part): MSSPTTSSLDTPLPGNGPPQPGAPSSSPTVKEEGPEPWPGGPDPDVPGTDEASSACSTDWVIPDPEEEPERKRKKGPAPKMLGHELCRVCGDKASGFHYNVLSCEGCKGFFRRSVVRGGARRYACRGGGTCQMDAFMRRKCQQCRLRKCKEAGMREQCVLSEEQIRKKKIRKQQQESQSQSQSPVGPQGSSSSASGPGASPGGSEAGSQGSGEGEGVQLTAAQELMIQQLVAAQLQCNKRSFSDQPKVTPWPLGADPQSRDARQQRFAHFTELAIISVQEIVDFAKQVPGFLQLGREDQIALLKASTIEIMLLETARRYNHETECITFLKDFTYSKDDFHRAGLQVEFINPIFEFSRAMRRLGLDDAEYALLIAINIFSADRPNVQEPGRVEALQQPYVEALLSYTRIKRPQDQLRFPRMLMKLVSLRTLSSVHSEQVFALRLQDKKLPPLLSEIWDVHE
# hcDAF12 ag: confirmation of H. contortus DAF-12 agonists. shares compounds with hcDAF-12 act. activation, % at 6.8 µM. 61% of 3,400 active. HEK293 hcDAF-12 lit1-tk-luc reporter, luminescence; % of Δ7-dafachronic acid response;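 active means mean activation across triplicate tests above the threshold derived from the earlier primary screen, cut at about 5.5% in these data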;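 further: 0% = DMSO only wells and 100% = 3 µM Δ7-dafachronic acid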
# hgDAF12 ag: hgDAF-12 agonism, confirmation assay | AID 743050 | shares compounds with hgDAF12 agonist | activation, % at 6.8 µM | HEK293 GAL4-hgDAF12 luciferase reporter, agonist mode; percent of butyrate response | 80% of 3,300 active;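 active means mean activation over triplicate wells above the hit cutoff derived from the earlier primary screen, cut at about 11% in these data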;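 further: 0% = DMSO low control and 100% = 2 mM sodium butyrate high control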
# LXRb DAF12 ctr: LXR-beta agonism as DAF-12 counter-screen; shares compounds with hgDAF12 agonist; HEK293 Gal4-LXR luciferase reporter, 24 h; activation, % at 6.8 µM; 3,300 tested, under 10 active; AID 743051;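 active means mean activation of the triplicate above a set limit carried over from the primary screen, none filed active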
# * = called active by the depositor; · = not tested or not shown. Most compounds without a hit are left out; they make up all but 4.5% or so of the library.
SMILES,ssDAF-12 act,DAX1 inh-1,DAX1 inh-2,hgDAF12 agonist,GAA850 FXN act,hcDAF-12 act,LXR ag,hcDAF12 ag,hgDAF12 ag,LXRb DAF12 ctr
COC(=O)[C@H](CC(C)C)N1Cc2nnn(Cc3ccccc3)c2-c2ccccc2S1(=O)=O,-2,-2,·,3,·,-4,·,·,·,·
Cc1ccc(C(=O)Nc2ccc3ccccc3n2)cc1,2.7*,3,1,15*,5,8.2*,2,8.4*,21*,1
COC(=O)C1CN(Cc2ccc(C)cc2)CCS(=O)(=O)N1Cc1cn(Cc2ccc(Cl)cc2)nn1 (configuration not stated),-1,-1,·,1,·,-1,·,·,·,·
COc1ccccc1Cc1c(-c2ccc(OC)c(OC)c2)nc2ccc(Br)cn12,0,0,·,7,·,1,·,·,·,·
O=C(COC(=O)c1cccc(-n2cnnn2)c1)c1ccc(F)cc1,0,4,-1,5,2,3,·,·,·,·
CC1CC(NC(=O)c2c(O)nc3ccccn3c2=O)CC(C)(C)C1 (configuration not stated),-1,-1,0,2,0,1,·,·,·,·
O=C1CCc2cc(S(=O)(=O)N3CCN(c4ccccc4Cl)CC3)ccc2N1,-1,-1,·,0,·,-3,·,·,·,·
Cc1csc(NC(=O)c2ccc3ccccc3n2)n1,4.1*,3,1,18*,5,21*,2,16*,26*,1
Clc1ccc2nc(-c3ccccc3)cn2c1,1.9*,2,-1,18*,1,11*,2,9.7*,18*,1
Cc1ccnc(NC(=O)c2ccc(Br)s2)c1,1.6*,3,2,20*,4,14*,1,9.3*,17*,1
CNS(=O)(=O)c1cccc(C(=O)NCC2(N3CCOCC3)CCCCC2)c1,-1,1,0,-3,2,0,·,·,·,·
Cc1ccc(C(=O)Nc2ccccc2Cl)cc1,1.2*,3,7.1*,13*,6,12*,2,7.3*,16*,1
Cc1onc(NC(=O)NC(=O)c2ccccc2F)c1Br,-1,4,1,3,2,-2,·,·,·,·
COc1cccc(NC(=O)c2ccc3c(c2)OCCO3)c1,1,2,-3,14*,-1,11*,1,6.9*,16*,1
O=C(NC1CCCC1)c1cc(-c2ccccc2Cl)on1,0,1,1,14*,4,8.0*,1,3,16*,1
Cc1cc(C(=O)Nc2ccc3ccccc3c2)oc1C,1,3,2,19*,3,7.3*,1,6.9*,19*,1
O=S1(=O)c2ccc(Br)cc2OC[C@@H](Cc2ccccc2)N1Cc1cn(Cc2ccc(Cl)cc2)nn1,-2,-1,·,3,·,1,·,·,·,·
N/C(=N\OC(=O)c1cc(Cl)ccc1Cl)c1ccccn1,2.2*,3,-1,18*,0,17*,2,16*,21*,1
O=C(Nc1ccc2ccccc2c1)c1cccc(F)c1,0,3,4,14*,0,8.9*,1,7.3*,16*,1
Cc1cccc(NC(=S)N2CCC(NC(=O)c3cccc(F)c3)CC2)c1,-1,0,-1,1,1,0,·,·,·,·
O=C(/C=C\c1ccccc1)Nc1nccs1,0,3,1,20*,-1,8.4*,2,5,20*,1
CC(C)OC(=O)c1ccc(NC(=O)c2ccccc2)cc1,-1,2,0,5,6,-1,·,·,·,·
Cc1ccc(CNc2nc3ccccc3n2C)cc1,3.6*,3,3,21*,5,16*,2,16*,20*,1
O=C(Nc1ccc(-c2nc3ccccc3o2)cc1)C1CCCO1 (configuration not stated),1.1*,3,0,15*,0,9.7*,2,7.6*,21*,1
CC(C)c1nnc(NC(=O)c2cc3cc(Br)ccc3oc2=O)s1,-1,0,-1,3,0,-1,·,·,·,·
SMILES,ssDAF-12 act,DAX1 inh-1,DAX1 inh-2,hgDAF12 agonist,GAA850 FXN act,hcDAF-12 act,LXR ag,hcDAF12 ag,hgDAF12 ag,LXRb DAF12 ctr
NC(=O)c1c(NC(=O)c2ccc(F)cc2)sc2c1CCC2,2.0*,2,2,15*,4,13*,1,12*,20*,1
C=CCn1c(COc2ccc(C)cc2)nnc1SCc1ccc([N+](=O)[O-])cc1,-2,-2,·,-2,·,-1,·,·,·,·
Cc1ccc(OCc2cc(C(=O)N3CCN(C)C[C@@H]3c3ccccc3)no2)cc1C,0,3,1,5,2,4,·,·,·,·
O=[N+]([O-])c1cccnc1N/N=C/c1ccccc1O,0,3.8*,-1,15*,1,9.2*,1,4,10,1
COc1ccc(OC)c(CNc2ccc3c(c2)nc(C)n3C)c1,-2,0,1,-1,1,-2,·,·,·,·
Cc1ccc(CSc2ccc(-c3ccco3)nn2)cc1,0,1,0,9,6,5,·,·,·,·
Cc1c(C(=O)Nc2ccc3c(c2)OCO3)oc2ccccc12,2.8*,2,1,18*,6,16*,1,16*,21*,1
O=C(Nc1ccccn1)c1ccc2ccccc2n1,3.7*,4,1,17*,3,19*,2,22*,18*,1
COC(=O)[C@]12C[C@H](CC(=O)N3CCCC3)C(=O)N(Cc3ccc4c(c3)OCO4)C1=C[C@H](C(C)C)O[C@@H]2C1CC1,-2,-2,·,-4,·,-3,·,·,·,·
O=c1c(-c2cc3ccccc3o2)[n+]([O-])c2ccccc2n1OCc1ccccn1,2.2*,4.3*,4,18*,2,15*,1,9.7*,21*,1
Cc1nc(-c2ccc3c(c2)OCCCO3)cs1,0,2,3,13*,2,6.6*,1,5,18*,1
CSc1ccccc1OCc1cc(C(=O)N[C@H]2CCCCNC2=O)no1,0,4.4*,1,19*,4,7.2*,1,3,10,0
Cc1ccc(CNc2ccc3c(c2)nc(C)n3C)cc1,1.3*,3,2,16*,6,16*,1,6.4*,17*,1

# Source: PubChem
